Measured values: PubChem BioAssay (NCI)
This is part of a sample that, as a whole, favours compounds with a hit. Of some 79,000 tested, about 15% had one in any assay. Rule as the data show it: active = growth inhibition above about 70%; inactive = the rest.

Legend:
[1] = NCI Yeast Anticancer Drug Screen. Data for the rad50 strain (AID 155);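 also: 0% = growth of vehicle-only cultures of the same strain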; settings: S. cerevisiae rad50 strain growth inhibition; at 50.0 µM; active compounds read high
Outline: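 Growth of the mutant yeast was measured after compound exposure and referenced to vehicle-treated cultures.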

[2] = NCI Yeast Anticancer Drug Screen. Data for the mec2-1 strain (AID 157); settings: S. cerevisiae mec2-1 strain, at 50.0 µM, active compounds read high
Outline: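 Compounds were applied to mec2-1 yeast cells. Their growth was then compared with that of vehicle-treated cultures to give growth inhibition.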

[3] = NCI Yeast Anticancer Drug Screen. Data for the sgs1 mgt1 strain (AID 161);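 also: 0% = growth of cultures given vehicle only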; settings: S. cerevisiae sgs1 mgt1 strain, at 50.0 µM, active compounds read high
Outline: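 This yeast growth screen uses a strain with defined DNA-repair lesions; compound-treated growth is compared with vehicle-treated growth.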

[4] = NCI Yeast Anticancer Drug Screen. Data for the cln2 rad14 strain (AID 165);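 also: 0% = growth equal to vehicle treated cultures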; settings: S. cerevisiae cln2 rad14 strain, at 50.0 µM, active compounds read high
Outline: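 Strain: cln2 rad14 yeast, altered in cell cycle control and DNA damage repair. Read-out: growth inhibition vs vehicle.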

[5] = NCI Yeast Anticancer Drug Screen. Data for the bub3 strain (AID 167); settings: S. cerevisiae bub3 mutant strain, at 50.0 µM, active compounds read high
Outline: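 Whole-cell yeast assay. The mutant strain was incubated with compounds, and growth inhibition was determined by comparison with vehicle-treated cells.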

[6] = NCI Yeast Anticancer Drug Screen. Data for the mlh1 rad18 strain (AID 175); settings: S. cerevisiae mlh1 rad18 strain growth inhibition; at 50.0 µM; active compounds read high
Outline: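 A repair-deficient yeast strain is exposed to test compound, and growth is scored relative to vehicle-treated controls.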

Measured: growth inhibition

Cc1cccc2c(=O)[nH]c(=O)[nH]c12
inactive: [1] -14.2% | [2] -12.2% | [3] -2.15% | [4] -58.8% | [5] -4.4% | [6] -20.1%

COC1(OC)CCC2C1C1CCC(OC)(OC)C21 (configuration not stated)
inactive: [1] 1.7% | [2] -3.35% | [3] 11.3% | [4] 8.75% | [5] 3.4% | [6] -17.4%

OCCOCn1nc(-c2ccccc2)nc1-c1cnccn1
inactive: [1] -13.4% | [2] -4.55% | [3] -20.3% | [4] -27.9% | [5] -38.1% | [6] -24.1%

C=C(CC(O)c1ccccc1)C(=O)Nc1ccccc1OC (configuration not stated)
inactive: [1] 25.9% | [2] 0.45% | [3] 13.3% | [4] 1.25% | [5] 6.3% | [6] 4.1%

Cc1c2c([nH]c(=O)c1C)C=CC(Br)C2Br (configuration not stated)
inactive: [1] -0.7% | [2] 0.55% | [3] 1.5% | [4] 3.2% | [5] 0.2% | [6] 6.95%

Cc1ccc(C(C)(O)C2CC2)cc1 (configuration not stated)
inactive: [1] -11.4% | [2] -33.8% | [3] -18.4% | [4] 18.6% | [5] -35.8% | [6] 18.1%

CCCCOB1OC(c2ccccc2)(c2ccccc2)c2ccccc2C(c2ccccc2)(c2ccccc2)O1
inactive: [1] 31.1% | [2] 3.65% | [3] 27.2% | [4] 3.85% | [5] -2.1% | [6] 22.6%

CN(C)Cc1cc(N=Nc2c(Cl)cccc2Cl)ccc1O
inactive: [1] 14.4% | [2] 19.8% | [3] 8.35% | [4] 1.95% | [5] 28% | [6] 18.4%

COC(=O)/C(C)=C1\C=C(C)CC(C)(C)C1
inactive: [1] -4.3% | [2] -25.1% | [3] -10.6% | [4] 1% | [5] -23.9% | [6] -2.3%

COc1ccc(CN2CCCN(Cc3ccc(OC)cc3OC)C2c2ccc(N(C)C)cc2)c(OC)c1
inactive: [1] 39.9% | [2] 14.5% | [3] 21.1% | [4] 3.6% | [5] 15.7% | [6] 12.1%

O=C(O)COc1c(Cl)cc(Cl)cc1Cl
inactive: [1] -34.7% | [2] -37% | [3] -29.6% | [4] -15.4% | [5] -39.9% | [6] -31.6%

Cc1ccc(S(=O)(=O)n2oc(N)c(Cc3ccccc3)c2=O)cc1
inactive: [1] -25.4% | [2] -0.15% | [3] 7.8% | [4] -23.5% | [5] 19.2% | [6] -2.55%

CC(=O)Nc1c(Cl)cc(N)cc1Cl
inactive: [1] 9.35% | [2] -23.4% | [3] 2.3% | [4] 9.85% | [5] -16.4% | [6] 4.3%

O=C(O)C(c1ccccc1)C1(O)CC2CCC1C2 (configuration not stated)
inactive: [1] -38% | [2] -45.5% | [3] -36.6% | [4] -10.7% | [5] -56% | [6] -54.5%

Cc1cc(C)c2ccc(NN=O)nc2n1
inactive: [1] 11.4% | [2] 9.75% | [3] 18.9% | [4] 19.1% | [5] 13.2% | [6] 25.7%

O=C1NC(=S)S/C1=C\c1ccc2c(c1)OCO2
inactive: [1] -22.1% | [2] -21.3% | [3] -4.8% | [4] -2% | [5] -8.05% | [6] -7.55%

NC(CS)=NCc1ccccc1
inactive: [1] 0.65% | [2] -1.35% | [3] -12.9% | [4] -86.6% | [5] 8.85% | [6] -6%

Cc1noc2ncnc(NCCCN(C)C)c12
inactive: [1] 13.4% | [2] 4.3% | [3] -0.8% | [4] -6.95% | [5] 1.55% | [6] -0.9%

COc1cc(C2C3=C(COC3=O)Oc3cc4c(cc32)OCO4)ccc1OC(C)=O (configuration not stated)
inactive: [1] 20.7% | [2] 5.55% | [3] -13.8% | [4] 21.1% | [5] -4.35% | [6] -5.2%

O=C1C2C3CC(C4C5C=CC(C5)C34)C2C2C3CC(C12)C1C2C=CC(C2)C31 (configuration not stated)
inactive: [1] -19.1% | [2] -15.9% | [3] -24% | [4] 17.8% | [5] -9.15% | [6] -24.4%

NC(=S)c1ccc[n+]([O-])c1
inactive: [1] 15.6% | [2] 10.1% | [3] 20.2% | [4] -13.7% | [5] 6.9% | [6] 6.85%

CCc1ccc(NC(C)=O)cc1C
inactive: [1] -9.5% | [2] 11.7% | [3] -0.95% | [4] 27% | [5] -1.15% | [6] -9.9%

O=C1C2C=CC(n3[nH]c(=O)n(Cc4ccccc4)c3=O)CC2C(=O)N1c1ccc(Br)cc1 (configuration not stated)
inactive: [1] -3.8% | [2] 3.8% | [3] 3.1% | [4] -30.4% | [5] 4.15% | [6] 2%

COc1ccccc1C/C(=N/O)c1ccccc1OC
inactive: [1] 3.65% | [2] -2.8% | [3] 14.1% | [4] 15.6% | [5] -3.8% | [6] 4.35%

Cc1ccccc1C(=O)N(C(C)C)C(C)C
inactive: [1] 12.8% | [2] -6.45% | [3] 7.2% | [4] -12.6% | [5] 15.2% | [6] 1%

COc1ccc(C2C3=C(CC(C)(C)CC3=O)Oc3cc4c(cc32)OCO4)cc1 (configuration not stated)
inactive: [1] -2.7% | [2] -0.05% | [3] -25% | [4] -0.45% | [5] 0% | [6] -4.95%

S=C1NCC(c2ccccc2)CN1
inactive: [1] 0.5% | [2] 1.65% | [3] -2.55% | [4] 19.9% | [5] -7.95% | [6] -5.9%

c1ccc(CSc2ccc3ccccc3c2)cc1
inactive: [1] -4.3% | [2] -20.1% | [3] -13.5% | [4] -51.8% | [5] -4.1% | [6] -29.9%

CC(=O)CCCO
inactive: [1] -1.6% | [2] -5.75% | [3] -0.8% | [4] -9.4% | [5] 19.1% | [6] -0.9%

c1ccc(SCCCCSc2ccccc2)cc1
inactive: [1] 17.1% | [2] 5.05% | [3] -2.55% | [4] -38% | [5] 14.1% | [6] 43%

CC(c1ccccc1)C1OCCO1 (configuration not stated)
inactive: [1] -7.45% | [2] -27.4% | [3] -15.8% | [4] -30.8% | [5] -28.2% | [6] 28.7%

O=C(CC/[N+]([O-])=C/c1ccccc1)OCc1ccccc1
inactive: [1] 24.9% | [2] 20.8% | [3] 1.3% | [4] 12% | [5] 21.8% | [6] 52.5%

O=c1[nH]c2ccccc2c(O)c1O
inactive: [1] 24.4% | [2] 7.85% | [3] 22.9% | [4] 14.7% | [5] 1% | [6] -5.35%

CC12CCC(=O)C=C1CCC1C2CCC2(C)C1CCC2(O)C(=O)Cn1c(=O)[nH]cc(F)c1=O (configuration not stated)
inactive: [1] -0.8% | [2] -1.2% | [3] 5.75% | [4] 10.8% | [5] -1.2% | [6] 11.4%

O=C(O)/C=C\c1cccc([N+](=O)[O-])c1
inactive: [1] 11.9% | [2] -16.4% | [3] 7.4% | [4] 22.3% | [5] 27.6% | [6] -14.8%

CCOC(=O)C(C)(Cc1ccco1)C(=O)OCC
inactive: [1] -16.1% | [2] -10.3% | [3] -5.2% | [4] -33.5% | [5] 14.4% | [6] -12.3%

CCOC(=O)CCCC(NC(=O)c1ccc(N2CCN(c3c(N)nc(N)nc3NC)CC2)cc1)C(=O)OCC (configuration not stated)
inactive: [1] 9.95% | [2] 5.75% | [3] -0.4% | [4] 6.55% | [5] -3.95% | [6] -2.3%

O=[N+]([O-])c1ccc(/C=N\N=C\c2ccco2)cc1
inactive: [1] 1.85% | [2] 16.8% | [3] -4.35% | [4] -50.1% | [5] -9.9% | [6] 4.95%

CCOC(=O)COc1cc(C)c2ccc(=O)oc2c1
inactive: [1] 3.9% | [2] -1.35% | [3] 10.8% | [4] 8.45% | [5] 6.4% | [6] 29.1%

CCOC(=O)C(C#N)C1(O)C(=O)Nc2ccccc21 (configuration not stated)
inactive: [1] -4.65% | [2] -5% | [3] -6.7% | [4] 3.8% | [5] 0.55% | [6] 10.2%

COCCO[Si](OCCOC)(OCCOC)OCCOC
inactive: [1] 4.3% | [2] -10.2% | [3] -1.25% | [4] 11.9% | [5] 7.4% | [6] 10.2%

Clc1ccc(SCc2csc(-c3ccc(Cl)cc3)n2)cc1
inactive: [1] -27.5% | [2] -41.8% | [3] -19.1% | [4] -27.8% | [5] -6.8% | [6] -29.8%
